For ten compounds, growth inhibition results are on record in PubChem BioAssay (NCI).

Assay [1] in a line: NCI Yeast Anticancer Drug Screen. Data for the rad50 strain (AID 155).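 Further: 0% = growth of vehicle-only cultures of the same strain.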 The note with it: S. cerevisiae rad50 strain growth inhibition, hits give high values. In short, it runs like this: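 Cells are treated with compound, grown, and their growth is then scored against vehicle-only cultures of the same repair-deficient yeast strain.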
Assay [2] in a line: NCI Yeast Anticancer Drug Screen. Data for the mec2-1 strain (AID 157). Particulars: S. cerevisiae mec2-1 strain, hits give high values. The essentials: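 Each compound was tested on mec2-1 yeast, a strain altered in DNA damage repair or cell cycle control. Growth inhibition is reported relative to vehicle.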
Assay [3] can be described thus: NCI Yeast Anticancer Drug Screen. Data for the sgs1 mgt1 strain (AID 161).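 Further: 0% = growth of cultures given vehicle only.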 The note with it: S. cerevisiae sgs1 mgt1 strain, hits give high values. In short, it runs like this: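 Inhibition of yeast growth, normalised to vehicle-treated controls, is reported for a strain bearing genetic alterations in DNA damage repair.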
Assay [4] is described as follows: NCI Yeast Anticancer Drug Screen. Data for the cln2 rad14 strain (AID 165).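 Further: 0% = growth equal to vehicle treated cultures.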 Particulars: S. cerevisiae cln2 rad14 strain, hits give high values. The essentials:
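Test compounds were added to cln2 rad14 yeast cultures; inhibition of growth was then determined by comparison with vehicle treatment.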

Assay [5] is described as follows: NCI Yeast Anticancer Drug Screen. Data for the bub3 strain (AID 167). The note with it: S. cerevisiae bub3 mutant strain, hits give high values. In short, it runs like this: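 Part of a panel of yeast mutants defective in DNA damage repair or cell cycle regulation. Each strain is grown with compound, and inhibition is calculated relative to solvent-treated cultures.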

A short description of assay [6]: NCI Yeast Anticancer Drug Screen. Data for the mlh1 rad18 strain (AID 175). Particulars: S. cerevisiae mlh1 rad18 strain growth inhibition, hits give high values. The essentials: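 Inhibition values reflect reduced growth of mutant yeast versus vehicle-treated controls following compound exposure; the mutations affect DNA damage repair.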
Setting [7] is: at 5.0 µM (retest, dose inferred, filed as 0.5).
Setting [8] is: at 50.0 µM (retest, dose inferred, filed as 5.0).

The panel holds about 79,000 compounds, 15% with a hit somewhere; the sample as a whole holds those more often. A number with no mark means an inactive call. Calls of active or inactive are those of the source. No stated cut-off is given here; in the data, active means growth inhibition above about 70%; inactive means the rest.

Regarding `Cc1ccc(NN(C)c2ccc(C)cc2)cc1`, the growth inhibition is -4% in assay [1] (setting [7]); 2% in assay [1] (setting [8]); 34.3% in assay [1] (at 50.0 µM); -1% in assay [2] (setting [7]); -8% in assay [2] (setting [8]); 16.1% in assay [2] (at 50.0 µM). Moreover, the growth inhibition in assay [3] (setting [7]) is -4%; in assay [3] (setting [8]) it was -10%; in assay [3] (at 50.0 µM), -11.4%; in assay [4] (setting [7]), 5%; in assay [4] (setting [8]) it was -4%; in assay [4] (at 50.0 µM), 13.4%. Also, the growth inhibition in assay [5] (setting [7]) is 9%; in assay [5] (setting [8]), 18%; in assay [5] (at 50.0 µM), 27.6%; in assay [6] (setting [7]), -3%; in assay [6] (setting [8]), 1%; in assay [6] (at 50.0 µM), 3.1%.

Take `CCCCCCCCCc1c(O)c(O)c(CCCCCCCCC)c(CCCCCCCCC)c1CCCCCCCCC`: the growth inhibition in assay [1] (setting [7]) was 1%; in assay [1] (setting [8]) it was 27%; in assay [1] (at 50.0 µM) it was 54.9%; in assay [2] (setting [7]) it was -11%; in assay [2] (setting [8]), 30%; in assay [2] (at 50.0 µM), -5.95%. The growth inhibition was -10% in assay [3] (setting [7]); 28% in assay [3] (setting [8]); 54.9% in assay [3] (at 50.0 µM); 33% in assay [4] (setting [7]); 55% in assay [4] (setting [8]); 49.9% in assay [4] (at 50.0 µM). The growth inhibition is -6% in assay [5] (setting [7]); 87% (active) in assay [5] (setting [8]); 55.4% in assay [5] (at 50.0 µM); -6% in assay [6] (setting [7]); 38% in assay [6] (setting [8]); 85.3% (active) in assay [6] (at 50.0 µM).

Regarding `O=[N+]([O-])c1ccccc1OS(=O)(=O)c1ccccc1`, the growth inhibition was 0% in assay [1] (setting [7]); -2% in assay [1] (setting [8]); -2.5% in assay [1] (at 50.0 µM); -12% in assay [2] (setting [7]); -8% in assay [2] (setting [8]); -1.1% in assay [2] (at 50.0 µM). The growth inhibition in assay [3] (setting [7]) was 4%; in assay [3] (setting [8]) it was 20%; in assay [3] (at 50.0 µM) it was -0.45%; in assay [4] (setting [7]), -25%; in assay [4] (setting [8]) it was 36%; in assay [4] (at 50.0 µM), 6.4%. Moreover, the growth inhibition in assay [5] (setting [7]) is -4%; in assay [5] (setting [8]), 6%; in assay [5] (at 50.0 µM) it was 14.3%; in assay [6] (setting [7]) it was -6%; in assay [6] (setting [8]) it was 3%; in assay [6] (at 50.0 µM) it was 0.65%.

Consider `CCCCCCCSCC1C(=O)C23CC1CCC2C12COC(O)C1C(C)(C)C(O)CC2OC3=O` (stereo not given), for which the growth inhibition in assay [1] (setting [7]) was -19%; in assay [1] (setting [8]), 98% (active); in assay [1] (at 50.0 µM), 91.7% (active); in assay [2] (setting [7]), 1%; in assay [2] (setting [8]), 99% (active); in assay [2] (at 50.0 µM) it was 92.2% (active). Also, the growth inhibition in assay [3] (setting [7]) was -11%; in assay [3] (setting [8]), 98% (active); in assay [3] (at 50.0 µM) it was 92.2% (active); in assay [4] (setting [7]), 9%; in assay [4] (setting [8]) it was 99% (active); in assay [4] (at 50.0 µM), 90% (active). Besides, the growth inhibition in assay [5] (setting [7]) was -4%; in assay [5] (setting [8]) it was 99% (active); in assay [5] (at 50.0 µM), 89% (active); in assay [6] (setting [7]), -29%; in assay [6] (setting [8]), 98% (active); in assay [6] (at 50.0 µM), 63.4%.

Take `O=c1c2c3c(sc2nc2n1N=C(c1ccc(Br)cc1)CS2)CCCC3`: the growth inhibition in assay [1] (setting [7]) is 1%; in assay [1] (setting [8]), -11%; in assay [1] (at 50.0 µM), 21.2%; in assay [2] (setting [7]) it was -3%; in assay [2] (setting [8]), -11%; in assay [2] (at 50.0 µM), -0.4%. The growth inhibition in assay [3] (setting [7]) was -5%; in assay [3] (setting [8]), -1%; in assay [3] (at 50.0 µM) it was -22.8%; in assay [4] (setting [7]), 17%; in assay [4] (setting [8]) it was 10%; in assay [4] (at 50.0 µM), -32.2%. Further, the growth inhibition in assay [5] (setting [7]) is 11%; in assay [5] (setting [8]) it was -10%; in assay [5] (at 50.0 µM), -24.5%; in assay [6] (setting [7]) it was -10%; in assay [6] (setting [8]) it was -6%; in assay [6] (at 50.0 µM), -25.4%.

Regarding `COC(=O)C1(OC(=O)CCC(=O)O)C(=O)NC2=C1C(=O)c1ccccc1C2=O` (stereo not given), the growth inhibition in assay [1] (setting [7]) was 1%; in assay [1] (setting [8]), 9%; in assay [1] (at 50.0 µM), 75.8% (active); in assay [2] (setting [7]), 2%; in assay [2] (setting [8]) it was -58%; in assay [2] (at 50.0 µM), 12%. Also, the growth inhibition is 2% in assay [3] (setting [7]); 13% in assay [3] (setting [8]); 47.8% in assay [3] (at 50.0 µM); 2% in assay [4] (setting [7]); 6% in assay [4] (setting [8]); 38.5% in assay [4] (at 50.0 µM). In addition, the growth inhibition was -42% in assay [5] (setting [7]); 16% in assay [5] (setting [8]); 32.9% in assay [5] (at 50.0 µM); 1% in assay [6] (setting [7]); 17% in assay [6] (setting [8]); 47.2% in assay [6] (at 50.0 µM).

Take `CC1(C)CC(=O)C2=C(C1)OC1=C(C(=O)CC(C)(C)C1)C2CC(c1ccccc1)c1ccc(O)c(O)c1O` (stereo not given): the growth inhibition in assay [1] (setting [7]) was 22%; in assay [1] (setting [8]) it was 30%; in assay [1] (at 50.0 µM), 72.2% (active); in assay [2] (setting [7]), 6%; in assay [2] (setting [8]), -8%; in assay [2] (at 50.0 µM) it was 22.8%. The growth inhibition in assay [3] (setting [7]) is 9%; in assay [3] (setting [8]), 2%; in assay [3] (at 50.0 µM), 48.3%; in assay [4] (setting [7]), 5%; in assay [4] (setting [8]), 18%; in assay [4] (at 50.0 µM), 28.2%. The growth inhibition in assay [5] (setting [7]) was -11%; in assay [5] (setting [8]), -23%; in assay [5] (at 50.0 µM), 36%; in assay [6] (setting [7]), 30%; in assay [6] (setting [8]), 10%; in assay [6] (at 50.0 µM), 56%.

On to `O=C(/C=C\c1ccc(Cl)c(Cl)c1)c1cccs1`, for which the growth inhibition was 13% in assay [1] (setting [7]); -9% in assay [1] (setting [8]); 58.9% in assay [1] (at 50.0 µM); -2% in assay [2] (setting [7]); 4% in assay [2] (setting [8]); 64.4% in assay [2] (at 50.0 µM). Moreover, the growth inhibition in assay [3] (setting [7]) is 4%; in assay [3] (setting [8]), -25%; in assay [3] (at 50.0 µM), 92.2% (active); in assay [4] (setting [7]) it was -6%; in assay [4] (setting [8]), -3%; in assay [4] (at 50.0 µM) it was 51.6%. Further, the growth inhibition in assay [5] (setting [7]) was -4%; in assay [5] (setting [8]), 11%; in assay [5] (at 50.0 µM) it was 89.7% (active); in assay [6] (setting [7]), -3%; in assay [6] (setting [8]), 6%; in assay [6] (at 50.0 µM), 85.5% (active).

`O=C1C=CC(=O)N1c1ccc(-c2ccc(N3C(=O)C=CC3=O)cc2)cc1`: the growth inhibition was 41% in assay [1] (setting [7]); 68% in assay [1] (setting [8]); 48.3% in assay [1] (at 50.0 µM); 56% in assay [2] (setting [7]); 87% (active) in assay [2] (setting [8]); 35.6% in assay [2] (at 50.0 µM). Moreover, the growth inhibition is 60% in assay [3] (setting [7]); 82% (active) in assay [3] (setting [8]); 60.6% in assay [3] (at 50.0 µM); 18% in assay [4] (setting [7]); 57% in assay [4] (setting [8]); 27.1% in assay [4] (at 50.0 µM). Also, the growth inhibition is 33% in assay [5] (setting [7]); 80% (active) in assay [5] (setting [8]); 46% in assay [5] (at 50.0 µM); 58% in assay [6] (setting [7]); 79% (active) in assay [6] (setting [8]); 57.5% in assay [6] (at 50.0 µM).

With `CCOc1cc2c(OCc3ccccc3)cc3c4cc(OC)c(OC)cc4c[n+](C)c3c2cc1OC`, the growth inhibition in assay [1] (setting [7]) was 98% (active); in assay [1] (setting [8]), 99% (active); in assay [1] (at 50.0 µM), 59.6%; in assay [2] (setting [7]), 96% (active); in assay [2] (setting [8]), 99% (active); in assay [2] (at 50.0 µM), 46.2%. In addition, the growth inhibition in assay [3] (setting [7]) is 97% (active); in assay [3] (setting [8]), 99% (active); in assay [3] (at 50.0 µM), 50.8%; in assay [4] (setting [7]) it was 97% (active); in assay [4] (setting [8]) it was 99% (active); in assay [4] (at 50.0 µM), 55%. In addition, the growth inhibition in assay [5] (setting [7]) is 97% (active); in assay [5] (setting [8]), 99% (active); in assay [5] (at 50.0 µM) it was 50.3%; in assay [6] (setting [7]), 97% (active); in assay [6] (setting [8]), 99% (active); in assay [6] (at 50.0 µM), 50.1%.
